Results: PubChem BioAssay (NCATS)
Records with an inconclusive call do not appear. The source made the active and inactive calls. Unless noted, calls follow the shape of the dose curve; as a rule, active = well fitted curve in the direction sought with a large enough effect; inconclusive = small, poorly fitted or top-dose-only effect, or another doubt; inactive = no such curve, though single readings can be large; an effect the other way counts as inactive or inconclusive.

Assays:
[1] = target: Galactokinase (Homo sapiens) (UniProt P51570); assay: qHTS Validation Assay for Inhibitors of Human Galactokinase (GALK) (AID 493189); also: 0% is about no effect
Outline: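 5 nM GALK / 100 uM galactose / 35 uM ATP, 20 mM HEPES pH8.0, 5 mM MgCl2, 60 mM NaCl, 1 mM DTT, 0.01% BSA (final). RT 1 h; Kinase-Glo Plus luminescence.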

[2] = Validation screen for small molecules that induce DNA re-replication in SW480 colon adenocarcinoma cells (AID 504364); also: 0% is about no effect
Outline: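 Image-based DNA content read-out: Hoechst stain 40 min, total nuclear fluorescence intensity (ex 405 nm, em 500-530 nm) after 48 h compound exposure of 250 SW480 cells/well at 37 C, 5% CO2, versus DMSO vehicle.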

[3] = target: Peptidyl-prolyl cis-trans isomerase NIMA-interacting 1 (Homo sapiens) (UniProt Q13526); assay: qHTS Validation Assay to Find Inhibitors of Pin1 (AID 504536; active = well fitted inhibition curve with a large enough effect in the polarisation, with a control signal flat, not every such curve was filed as active; the % refers to the polarisation;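 also: 0% = full Pin1 enzyme wells and -100% = no-enzyme wells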)
Outline: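 Fluorescence polarization competition: compounds (titration) displace HiFluor-488-labeled Pin1-1b peptide from Pin1 (0.3 uM final) in pH 7.5 HEPES buffer with DTT, 10 min at room temperature; %Activity normalized to no-enzyme wells, curves fitted.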

[4] = target: Phosphoglycerate kinase, glycosomal (Trypanosoma brucei brucei) (UniProt P07378); assay: qHTS Validation Assay to Find Inhibitors of Phosphoglycerate Kinase (AID 504547);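 also: control wells lack PGK and mark full inhibition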
Outline: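 Compounds are pinned into the substrate/PGK mixture, and GAPDH (100nM final) is added to start the reaction by producing 1,3-BPG. After 60 minutes at room temperature, Kinase-Glo Plus is added and luminescence is measured 10 minutes later.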

[5] = target: phosphoglycerate mutase (Leishmania major) (UniProt Q4Q090); assay: qHTS Validation Assay to Find Inhibitors of Phosphoglycerate Mutase (AID 504548); also: series mostly up to about 58 µM; % is scaled to controls: 0 for no effect and ±100 for the full control effect
Outline: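 Lm PGAM 1.25nM final; 100 mM TEA pH 7.6, 5 mM MgCl2, 0.01% Tween-20; 45 min RT; Kinase-GloPlus, 10 min; end-point luminescence. Enzyme-free wells as negative controls.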

[6] = target: Ubiquitin carboxyl-terminal hydrolase 1 (Homo sapiens) (UniProt O94782); assay: Inhibitors of USP1/UAF1: Pilot qHTS (AID 504865);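 also: rhodamine fluorescence freed from ubiquitin-rhodamine substrate followed over time; top concentration of the series differs between compounds; % is scaled to controls: 0 for no effect and ±100 for the full control effect; nearly all actives have a fitted effect of over 35% in size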
Outline: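 In 50mM HEPES pH 7.8 containing 0.5mM EDTA, 1mM TCEP, 0.1 mg/ml BSA and 0.01% Tween-20, 1nM USP1/UAF1 is exposed to compound for 15 min, then Ub-Rho (150nM final) is added and fluorescence is read over time.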

[7] = target: DNA dC->dU-editing enzyme APOBEC-3G (Homo sapiens) (UniProt Q9HC16); assay: qHTS for inhibitors of Vif-A3G interactions: Validation (AID 588379); also: 0% is about no effect
Outline: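 Yellow fluorescence (Ex 488, Em 500-530) of Vif-coexpressing HeLa A3G-eYFP cells, scanned by Acumen cytometer, reports blocked A3G degradation. Cells plated at 700/well overnight at 37 deg C before compound addition, then a further overnight compound incubation at 37 deg C.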

[8] = qHTS for Inhibitors of ATXN expression: Validation of Cytotoxic Assay (AID 588349); also: % is scaled to controls: 0 for no effect and ±100 for the full control effect
Outline: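 Cytotoxicity counter-screen: ATP-based luminescent viability (CellTiter Glo) after 72 hr exposure of HEK293 cells to a compound titration at 37 degrees C.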

[9] = qHTS for Inhibitors of ATXN expression: Validation (AID 588378); also: series mostly up to about 57 µM; % is scaled to controls: 0 for no effect and ±100 for the full control effect; nearly all actives have a fitted effect of over 75% in size
Outline: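 Compounds were pinned onto attached HEK293 cells carrying an ATXN2-firefly luciferase construct and incubated 24 hrs at 37 degrees C. Each well then received a fluorescent viability reagent followed by luciferase substrate for end-point luminescence.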

[10] = target: Glucocorticoid receptor (Homo sapiens) (UniProt P04150); assay: qHTS assay for small molecule agonists of glucocorticoid receptor signaling (AID 588532; active = well fitted curve in the direction sought with a large enough effect in the signal ratio, with a control signal flat; the % refers to the signal ratio;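 also: 100% = dexamethasone at 0.1 µM and 0% = DMSO only wells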); conditions: HeLa MMTV-bla, beta-lactamase ratio, agonist, 18 h; hits give high values; percent of dexamethasone control, DMSO zero
Outline: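 MMTV-bla HeLa beta-lactamase reporter cells in 1% charcoal/dextran FBS medium, compounds up to 92 uM for 18 h at 37 C, CCF4 readout; normalized to 0.1 uM dexamethasone (100%), EC50 and efficacy from Hill fits.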

[11] = target: Glucocorticoid receptor (Homo sapiens) (UniProt P04150); assay: qHTS assay for small molecule antagonists of glucocorticoid receptor signaling (AID 588533; active = well fitted inhibition curve with a large enough effect in the signal ratio, with a control signal flat, not every such curve was filed as active; the % refers to the signal ratio; also: potency is read from the fitted curve at half-maximal effect)
Outline: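 Antagonist-mode qHTS: compound titrations added to GRE-bla HeLa cells, then dexamethasone 2 nM final; 18 h, 37 C. CCF4 FRET fluorescence normalized to dexamethasone and DMSO; IC50 from Hill fit.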

[12] = target: Peroxisome proliferator-activated receptor gamma (Homo sapiens) (UniProt P37231); assay: qHTS assay for small molecule antagonists of peroxisome proliferator-activated receptor gamma signaling (AID 588537; active = well fitted inhibition curve with a large enough effect in the signal ratio, with a control signal flat, not every such curve was filed as active; the % refers to the signal ratio; also: potency is read from the fitted curve at half-maximal effect)
Outline: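 Fluorescence at 460 and 530 nm (405 nm excitation) reported beta-lactamase cleavage of CCF4 after 2 h room-temperature loading. HEK293 reporter cells in 1% charcoal/dextran-treated FBS had received compound and rosiglitazone for 16 h.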

[13] = target: Vitamin D3 receptor (Homo sapiens) (UniProt P11473); assay: qHTS assay for small molecule antagonists of vitamin D receptor signaling (AID 588541; calls by dose curve;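 also: receptor activated by calcitriol during compound treatment; series mostly up to about 77 µM; % is scaled to controls: 0 for no effect and ±100 for the full control effect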)
Outline: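 VDR-UAS-bla HEK293T cells in 2% charcoal-stripped FBS were stimulated with 1-alpha,25-dihydroxyvitamin D3 (3 nM final) plus compound for 16 h at 37 C. The beta-lactamase CCF4 readout was normalized to 50 nM agonist and DMSO, and Hill fits gave IC50.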

DNA dC->dU-editing enzyme APOBEC-3G (Homo sapiens), sequence (Q9HC16 whole entry, looked up): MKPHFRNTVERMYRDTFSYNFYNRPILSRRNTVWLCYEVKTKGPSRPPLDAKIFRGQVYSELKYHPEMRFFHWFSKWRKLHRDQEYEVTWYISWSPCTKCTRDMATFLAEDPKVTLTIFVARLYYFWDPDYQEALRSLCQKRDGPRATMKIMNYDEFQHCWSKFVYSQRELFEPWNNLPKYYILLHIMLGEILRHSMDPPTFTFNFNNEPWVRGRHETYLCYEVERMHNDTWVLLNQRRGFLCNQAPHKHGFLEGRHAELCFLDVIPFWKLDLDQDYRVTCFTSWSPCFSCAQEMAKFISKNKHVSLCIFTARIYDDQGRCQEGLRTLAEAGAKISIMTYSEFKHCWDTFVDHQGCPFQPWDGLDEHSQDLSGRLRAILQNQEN
Galactokinase (Homo sapiens), sequence (P51570 whole entry, looked up): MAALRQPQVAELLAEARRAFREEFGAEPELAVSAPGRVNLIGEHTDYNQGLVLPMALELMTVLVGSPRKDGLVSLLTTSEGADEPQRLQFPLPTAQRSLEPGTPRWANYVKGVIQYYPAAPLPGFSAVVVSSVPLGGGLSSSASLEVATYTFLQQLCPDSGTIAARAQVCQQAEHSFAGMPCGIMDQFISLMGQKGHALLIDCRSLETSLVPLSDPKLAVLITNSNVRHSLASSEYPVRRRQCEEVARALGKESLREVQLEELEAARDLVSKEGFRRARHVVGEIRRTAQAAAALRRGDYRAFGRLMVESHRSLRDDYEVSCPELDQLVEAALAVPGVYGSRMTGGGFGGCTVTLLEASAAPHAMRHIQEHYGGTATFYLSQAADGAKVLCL
Ubiquitin carboxyl-terminal hydrolase 1 (Homo sapiens), sequence (O94782 whole entry, looked up): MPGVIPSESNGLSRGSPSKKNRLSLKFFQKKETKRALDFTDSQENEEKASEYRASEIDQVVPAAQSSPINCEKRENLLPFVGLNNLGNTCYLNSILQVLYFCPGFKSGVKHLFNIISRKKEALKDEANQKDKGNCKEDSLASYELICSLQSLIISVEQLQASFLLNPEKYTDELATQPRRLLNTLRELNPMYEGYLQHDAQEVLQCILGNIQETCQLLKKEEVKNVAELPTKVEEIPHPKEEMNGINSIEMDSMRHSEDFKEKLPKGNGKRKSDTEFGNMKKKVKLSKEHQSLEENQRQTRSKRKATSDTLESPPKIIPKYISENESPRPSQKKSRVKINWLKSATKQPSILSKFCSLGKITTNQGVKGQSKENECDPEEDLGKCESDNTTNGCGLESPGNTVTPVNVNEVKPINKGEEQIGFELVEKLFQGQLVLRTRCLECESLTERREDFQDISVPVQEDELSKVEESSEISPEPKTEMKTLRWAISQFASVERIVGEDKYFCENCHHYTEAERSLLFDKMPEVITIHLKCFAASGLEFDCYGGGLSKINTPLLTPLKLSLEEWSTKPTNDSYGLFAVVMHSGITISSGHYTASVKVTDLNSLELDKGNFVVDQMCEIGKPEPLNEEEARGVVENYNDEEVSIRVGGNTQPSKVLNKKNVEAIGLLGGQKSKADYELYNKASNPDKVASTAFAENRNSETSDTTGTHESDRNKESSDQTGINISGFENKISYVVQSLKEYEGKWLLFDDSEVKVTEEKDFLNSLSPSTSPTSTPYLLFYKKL
phosphoglycerate mutase (Leishmania major), sequence (Q4Q090 1-553): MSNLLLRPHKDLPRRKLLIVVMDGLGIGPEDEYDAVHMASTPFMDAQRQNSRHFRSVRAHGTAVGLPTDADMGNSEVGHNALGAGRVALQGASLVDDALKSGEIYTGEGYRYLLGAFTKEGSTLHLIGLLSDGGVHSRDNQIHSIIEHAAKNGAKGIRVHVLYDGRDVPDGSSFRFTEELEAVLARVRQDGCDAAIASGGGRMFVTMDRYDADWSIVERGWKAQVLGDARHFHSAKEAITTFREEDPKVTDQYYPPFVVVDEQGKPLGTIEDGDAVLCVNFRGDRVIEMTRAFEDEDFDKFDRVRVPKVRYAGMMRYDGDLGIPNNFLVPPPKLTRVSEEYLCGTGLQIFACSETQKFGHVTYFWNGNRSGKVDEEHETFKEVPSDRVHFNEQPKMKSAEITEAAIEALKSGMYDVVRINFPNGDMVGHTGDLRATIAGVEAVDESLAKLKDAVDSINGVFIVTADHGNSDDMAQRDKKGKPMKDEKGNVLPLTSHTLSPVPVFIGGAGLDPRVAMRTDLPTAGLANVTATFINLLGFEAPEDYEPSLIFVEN
Peptidyl-prolyl cis-trans isomerase NIMA-interacting 1 (Homo sapiens), sequence (Q13526 whole entry, looked up): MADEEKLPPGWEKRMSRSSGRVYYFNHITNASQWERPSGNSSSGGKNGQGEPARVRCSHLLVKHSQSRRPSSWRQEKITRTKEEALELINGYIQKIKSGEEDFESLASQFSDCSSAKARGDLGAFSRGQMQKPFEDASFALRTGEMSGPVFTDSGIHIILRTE
Phosphoglycerate kinase, glycosomal (Trypanosoma brucei brucei), sequence (P07378 whole entry, looked up): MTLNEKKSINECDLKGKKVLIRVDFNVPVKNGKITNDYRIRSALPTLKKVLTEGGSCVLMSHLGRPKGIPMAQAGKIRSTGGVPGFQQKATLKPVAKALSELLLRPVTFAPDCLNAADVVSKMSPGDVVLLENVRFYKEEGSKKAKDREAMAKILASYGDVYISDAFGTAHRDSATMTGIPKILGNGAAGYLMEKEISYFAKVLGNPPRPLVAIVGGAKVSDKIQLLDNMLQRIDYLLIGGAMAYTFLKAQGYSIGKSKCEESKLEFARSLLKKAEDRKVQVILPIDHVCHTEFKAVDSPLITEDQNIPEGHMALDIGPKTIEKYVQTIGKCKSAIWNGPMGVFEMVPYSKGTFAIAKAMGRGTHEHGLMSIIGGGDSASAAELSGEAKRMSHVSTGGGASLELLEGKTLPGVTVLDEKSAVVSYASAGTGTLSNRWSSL
Glucocorticoid receptor (Homo sapiens), sequence (P04150 whole entry, looked up): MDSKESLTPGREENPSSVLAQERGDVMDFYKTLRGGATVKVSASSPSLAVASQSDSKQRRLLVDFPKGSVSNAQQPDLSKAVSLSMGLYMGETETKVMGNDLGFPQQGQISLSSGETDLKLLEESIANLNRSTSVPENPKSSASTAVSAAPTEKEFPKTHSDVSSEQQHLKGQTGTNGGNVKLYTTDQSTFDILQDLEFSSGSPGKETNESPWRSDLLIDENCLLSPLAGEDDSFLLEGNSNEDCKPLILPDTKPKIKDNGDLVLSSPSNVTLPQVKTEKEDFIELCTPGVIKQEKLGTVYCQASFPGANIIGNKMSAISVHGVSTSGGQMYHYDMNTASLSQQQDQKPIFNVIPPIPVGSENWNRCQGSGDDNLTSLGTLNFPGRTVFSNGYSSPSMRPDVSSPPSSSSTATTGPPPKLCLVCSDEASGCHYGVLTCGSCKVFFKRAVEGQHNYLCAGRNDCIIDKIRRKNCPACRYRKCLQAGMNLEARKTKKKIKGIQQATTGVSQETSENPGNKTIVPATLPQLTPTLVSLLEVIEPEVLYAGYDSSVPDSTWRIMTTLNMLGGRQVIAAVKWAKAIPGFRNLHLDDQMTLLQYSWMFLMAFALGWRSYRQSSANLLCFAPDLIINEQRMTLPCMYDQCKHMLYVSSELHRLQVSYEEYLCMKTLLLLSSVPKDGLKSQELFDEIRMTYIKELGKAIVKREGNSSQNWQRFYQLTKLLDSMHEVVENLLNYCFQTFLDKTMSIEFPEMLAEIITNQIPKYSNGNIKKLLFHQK
Vitamin D3 receptor (Homo sapiens), sequence (P11473 whole entry, looked up): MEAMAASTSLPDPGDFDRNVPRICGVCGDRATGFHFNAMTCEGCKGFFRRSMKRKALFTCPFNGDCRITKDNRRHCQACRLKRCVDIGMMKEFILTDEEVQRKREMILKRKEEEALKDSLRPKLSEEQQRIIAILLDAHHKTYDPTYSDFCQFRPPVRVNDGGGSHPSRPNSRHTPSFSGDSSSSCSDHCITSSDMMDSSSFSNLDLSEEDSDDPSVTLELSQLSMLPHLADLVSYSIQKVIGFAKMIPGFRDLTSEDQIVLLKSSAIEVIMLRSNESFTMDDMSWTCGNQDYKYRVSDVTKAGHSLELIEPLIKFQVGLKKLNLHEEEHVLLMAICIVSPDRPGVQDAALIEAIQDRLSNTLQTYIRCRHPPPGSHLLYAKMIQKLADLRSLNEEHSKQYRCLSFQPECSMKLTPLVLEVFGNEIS
Peroxisome proliferator-activated receptor gamma (Homo sapiens), sequence (P37231 whole entry, looked up): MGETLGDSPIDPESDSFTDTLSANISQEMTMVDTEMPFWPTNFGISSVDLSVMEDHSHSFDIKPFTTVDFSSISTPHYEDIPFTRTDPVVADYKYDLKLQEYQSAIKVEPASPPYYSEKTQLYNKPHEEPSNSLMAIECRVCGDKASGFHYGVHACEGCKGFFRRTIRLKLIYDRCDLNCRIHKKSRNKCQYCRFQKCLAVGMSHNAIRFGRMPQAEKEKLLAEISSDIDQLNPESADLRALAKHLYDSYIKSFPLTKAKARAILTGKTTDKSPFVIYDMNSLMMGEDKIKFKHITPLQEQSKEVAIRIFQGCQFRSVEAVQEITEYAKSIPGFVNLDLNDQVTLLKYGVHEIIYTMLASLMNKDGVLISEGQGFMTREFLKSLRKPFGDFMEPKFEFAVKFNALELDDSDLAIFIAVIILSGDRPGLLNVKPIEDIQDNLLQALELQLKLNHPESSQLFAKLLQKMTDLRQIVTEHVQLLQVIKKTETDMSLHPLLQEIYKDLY

CN1C2CCC1CC(OC(=O)c1c[nH]c3ccccc13)C2 (centres undefined)
inactive: outcome [1] | outcome [2] | outcome [3] | outcome [4] | outcome [5] | Potency [6]

COc1cc2c(cc1OC)C(=O)C(CC1CCN(Cc3ccccc3)CC1)C2 (centres undefined)
inactive: Potency [6]

CN=C(NC#N)Nc1ccc(C2=NNC(=O)CC2C)cc1 (centres undefined)
inactive: outcome [1] | outcome [2] | Potency [6] | outcome [7]

O=C1CCC(c2ccc(-n3ccnc3)cc2)=NN1
inactive: outcome [1] | outcome [2] | outcome [3] | outcome [4] | outcome [5] | Potency [6] | outcome [8] | Potency [9]

CCCn1c(=O)[nH]c(=O)c2[nH]cnc21
inactive: outcome [1] | outcome [2] | outcome [3] | outcome [4] | outcome [5] | Potency [6] | outcome [8] | Potency [9]

CC(C)COC(=O)OCN1C(=O)CN(CCN2CC(=O)N(COC(=O)OCC(C)C)C(=O)C2)CC1=O
inactive: outcome [1] | outcome [3] | outcome [4] | outcome [5] | Potency [6] | outcome [8] | Potency [9]

CC(=O)O[C@H]1C[C@@H]2CC[C@@H]3[C@H](CC[C@@]4(C)[C@H]3C[C@H]([N+]3(C)CCCCC3)[C@@H]4OC(C)=O)[C@@]2(C)C[C@@H]1[N+]1(C)CCCCC1
inactive: outcome [3] | outcome [4] | outcome [5] | outcome [8] | Potency [9]

C[C@]12CC[C@@H]3c4ccc(O)cc4CC[C@H]3[C@@H]1CC[C@@H]2O
inactive: outcome [1] | outcome [2] | outcome [3] | outcome [4] | outcome [5] | Potency [6] | Potency [9] | activation [10] -6.54% | Potency [13]
active: Potency [11] 7.08 µM | Potency [12] 39.8 µM

N[C@@H](Cc1cnc[nH]1)C(=O)O
inactive: outcome [1] | outcome [2] | outcome [3] | outcome [4] | outcome [5] | Potency [6] | outcome [8] | Potency [9]

C[C@@H]1C(=O)NC2=Nc3cccc(Cl)c3CN21
inactive: outcome [1] | outcome [2] | outcome [3] | outcome [4] | outcome [5] | Potency [6] | outcome [8] | Potency [9]

CCC(NC(C)C)C(O)c1ccc(O)c(O)c1 (centres undefined)
inactive: outcome [1] | outcome [2] | outcome [3] | outcome [4] | Potency [6] | outcome [8]

C[N+]1(CCCCC[N+]2(C)CCCC2)CCCC1
inactive: outcome [1] | outcome [2] | outcome [3] | outcome [4] | outcome [5] | Potency [6] | outcome [8] | Potency [9]

O=C(O)c1cc2cc(Cc3cccnc3)ccc2o1
inactive: outcome [1] | outcome [2] | outcome [3] | outcome [4] | outcome [5] | Potency [6] | outcome [8] | Potency [9]

CC(CCc1ccccc1)NCC(O)c1ccc(O)c(C(N)=O)c1 (centres undefined)
inactive: outcome [1] | outcome [2] | outcome [3] | outcome [4] | outcome [5] | Potency [6]

COc1cc(-c2ccc(=O)[nH]n2)ccc1OC(F)F
inactive: outcome [1] | outcome [2] | Potency [6] | outcome [7]

CC(C)NC[C@@H](O)COc1cccc2ccccc12
inactive: outcome [2] | Potency [6] | outcome [7]

CNCCC(Oc1ccccc1C)c1ccccc1 (centres undefined)
inactive: outcome [1] | outcome [2] | outcome [3] | outcome [4] | outcome [5] | Potency [6] | outcome [8]

CCCC1O[C@@H]2C[C@H]3[C@@H]4CCC5=CC(=O)C=C[C@]5(C)[C@H]4[C@@H](O)C[C@]3(C)[C@]2(C(=O)CO)O1 (some centres undefined)
inactive: outcome [3] | outcome [4] | outcome [5] | Potency [6] | outcome [8] | Potency [9]

COC(=O)[C@H]1[C@H]2C[C@H]3c4[nH]c5ccccc5c4CCN3C[C@H]2CC[C@@H]1O
inactive: outcome [1] | outcome [2] | outcome [3] | outcome [4] | outcome [5] | Potency [6] | outcome [8] | Potency [9]

CCCOC(C(=O)OC1CCN(C)CC1)(c1ccccc1)c1ccccc1
inactive: Potency [6]

Oc1ccc(O)cc1
inactive: outcome [1] | outcome [2] | outcome [4] | outcome [5] | Potency [6] | activation [10] -0.636%
